This note sets out measurements from PubChem BioAssay (NCI).

Several values for one entry are separate records, joined by “and”; a condition that tells them apart may be missing. Identical values can stand only once. Compounds without any hit were thinned out: in the full panel of roughly 79,000, 15% have a hit. More than one record can exist for a structure, and the calls need not agree. Activity calls are given as the source filed them. Rule as the data show it: active = growth inhibition above about 70%; inactive = the rest.

Assay [1] in a line: NCI Yeast Anticancer Drug Screen. Data for the rad50 strain (AID 155).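 Also: 0% = growth of vehicle-only cultures of the same strain.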 The conditions noted are these: S. cerevisiae rad50 strain growth inhibition, stronger effect = higher value. The procedure, abridged: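 Relative growth inhibition (compound vs vehicle) was measured in yeast with a defined repair-gene alteration.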
Assay [2] can be described thus: NCI Yeast Anticancer Drug Screen. Data for the mec2-1 strain (AID 157). The conditions noted are these: S. cerevisiae mec2-1 strain, stronger effect = higher value. The procedure, abridged: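 Growth inhibition is read against vehicle-treated controls after compound exposure of the mec2-1 yeast strain, which is defective in DNA damage repair or cell cycle control.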
Assay [3] in a line: NCI Yeast Anticancer Drug Screen. Data for the sgs1 mgt1 strain (AID 161).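 Also: 0% = growth of cultures given vehicle only.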 The following applies: S. cerevisiae sgs1 mgt1 strain, stronger effect = higher value. The procedure, abridged:
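Percent growth inhibition was derived by comparing compound-exposed mutant yeast with vehicle-exposed cultures. The strain carries alterations in DNA damage repair.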

Assay [4] in a line: NCI Yeast Anticancer Drug Screen. Data for the cln2 rad14 strain (AID 165).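 Also: 0% = growth equal to vehicle treated cultures.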 The conditions noted are these: S. cerevisiae cln2 rad14 strain, stronger effect = higher value. The procedure, abridged:
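Growth inhibition, relative to vehicle-treated controls, is the read-out. The test organism is a yeast strain with defined genetic alterations, cln2 rad14.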

Assay [5] is described as follows: NCI Yeast Anticancer Drug Screen. Data for the bub3 strain (AID 167). The conditions noted are these: S. cerevisiae bub3 mutant strain, stronger effect = higher value. The method in brief: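 Screening used yeast with an engineered genetic alteration affecting cell cycle control. Compound-exposed cultures were compared with vehicle cultures, and reduced growth was taken as inhibition.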

Assay [6] is described as follows: NCI Yeast Anticancer Drug Screen. Data for the mlh1 rad18 strain (AID 175). The following applies: S. cerevisiae mlh1 rad18 strain growth inhibition, stronger effect = higher value. The method in brief: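 Cells of a genetically altered yeast strain, deficient in DNA damage repair, were treated with compound. Their growth was then compared with that of vehicle-treated cultures to give inhibition.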

Setting [7] is: at 5.0 µM (retest, dose inferred, filed as 0.5).
Where [8] appears, read: at 50.0 µM (retest, dose inferred, filed as 5.0).

On to `COC(=O)C1=C(O)C(C(=O)OC)[C@]2(O)[C@@H](C(=O)OC)[C@H]1C[C@@H](c1ccccc1)[C@@H]2C(=O)OC` (some centres undefined), for which the growth inhibition in assay [1] (setting [7]) is 4% (inactive); in assay [1] (setting [8]) it was 98% (active); in assay [1] (at 50.0 µM), 97.7% (active); in assay [2] (setting [7]), 3% (inactive); in assay [2] (setting [8]), 97% (active); in assay [2] (at 50.0 µM) it was 98.3% (active). Further, the growth inhibition in assay [3] (setting [7]) was 10% (inactive); in assay [3] (setting [8]), 97% (active); in assay [3] (at 50.0 µM) it was 98.3% (active); in assay [4] (setting [7]) it was 11% (inactive); in assay [4] (setting [8]), 92% (active); in assay [4] (at 50.0 µM), 84.3% (active). The growth inhibition in assay [5] (setting [7]) is 3% (inactive); in assay [5] (setting [8]), 97% (active); in assay [5] (at 50.0 µM), 98.2% (active); in assay [6] (setting [7]) it was 10% (inactive); in assay [6] (setting [8]), 98% (active); in assay [6] (at 50.0 µM) it was 98.6% (active).

As for `CC(=O)C(CN(C(C)C)C(C)C)C(c1ccccc1)c1c(O)c2ccccc2oc1=O` (centres undefined), the growth inhibition in assay [1] (setting [7]) is 17% (inactive); in assay [1] (setting [8]), 17% (inactive); in assay [1] (at 50.0 µM), 72% (active); in assay [2] (setting [7]), 11% (inactive); in assay [2] (setting [8]), 11% (inactive); in assay [2] (at 50.0 µM) it was 47.4% (inactive). In addition, the growth inhibition in assay [3] (setting [7]) is 8% (inactive); in assay [3] (setting [8]), 8% (inactive); in assay [3] (at 50.0 µM), 58.7% (inactive); in assay [4] (setting [7]), -3% (inactive); in assay [4] (setting [8]), -3% (inactive); in assay [4] (at 50.0 µM), 58% (inactive). The growth inhibition in assay [5] (setting [7]) was 13% (inactive); in assay [5] (setting [8]), 13% (inactive); in assay [5] (at 50.0 µM) it was 70.3% (active); in assay [6] (setting [7]), 12% (inactive); in assay [6] (setting [8]), 12% (inactive); in assay [6] (at 50.0 µM) it was 70.1% (active).

Turning to `CC1CCC2(NC1)OC1CC3C4CC=C5CC(O)CCC5(C)C4CCC3(C)C1C2C` (centres undefined), the growth inhibition in assay [1] (setting [7]) was 78% (active) and -4% (inactive); in assay [1] (setting [8]) it was 98% (active) and 99% (active); in assay [1] (at 50.0 µM) it was 90.8% (active) and 98.2% (active); in assay [2] (setting [7]) it was 56% (inactive) and 13% (inactive); in assay [2] (setting [8]), 99% (active) and 98% (active); in assay [2] (at 50.0 µM), 93% (active) and 99.3% (active). Further, the growth inhibition in assay [3] (setting [7]) is 92% (active) and -3% (inactive); in assay [3] (setting [8]), 99% (active); in assay [3] (at 50.0 µM), 91.8% (active) and 99% (active); in assay [4] (setting [7]), 72% (active) and -17% (inactive); in assay [4] (setting [8]), 99% (active) and 98% (active); in assay [4] (at 50.0 µM) it was 87.5% (active) and 98.5% (active). Besides, the growth inhibition in assay [5] (setting [7]) is 93% (active) and 39% (inactive); in assay [5] (setting [8]), 99% (active); in assay [5] (at 50.0 µM), 90.2% (active) and 99.1% (active); in assay [6] (setting [7]), 77% (active) and 4% (inactive); in assay [6] (setting [8]), 98% (active) and 99% (active); in assay [6] (at 50.0 µM) it was 89% (active) and 98.8% (active).

On to `O=P(O/C(=C\c1ccccc1)c1ccccc1)(c1ccccc1)c1ccccc1`, for which the growth inhibition is 18% (inactive) in assay [1] (setting [7]); 96% (active) in assay [1] (setting [8]); 96.8% (active) in assay [1] (at 50.0 µM); 17% (inactive) in assay [2] (setting [7]); 98% (active) in assay [2] (setting [8]); 98.3% (active) in assay [2] (at 50.0 µM). Further, the growth inhibition is 15% (inactive) in assay [3] (setting [7]); 98% (active) in assay [3] (setting [8]); 98.2% (active) in assay [3] (at 50.0 µM); 8% (inactive) in assay [4] (setting [7]); 97% (active) in assay [4] (setting [8]); 96.2% (active) in assay [4] (at 50.0 µM). Further, the growth inhibition in assay [5] (setting [7]) is 11% (inactive); in assay [5] (setting [8]), 97% (active); in assay [5] (at 50.0 µM), 97% (active); in assay [6] (setting [7]), 7% (inactive); in assay [6] (setting [8]), 97% (active); in assay [6] (at 50.0 µM) it was 93.7% (active).

In the case of `COC(=O)C1=C(C)NC(=S)NC1c1ccc(N(CCCl)CCCl)cc1Cl` (centres undefined), the growth inhibition in assay [1] (setting [7]) is 10% (inactive); in assay [1] (setting [8]), 94% (active); in assay [1] (at 50.0 µM), 51.1% (inactive); in assay [2] (setting [7]), -28% (inactive); in assay [2] (setting [8]), 96% (active); in assay [2] (at 50.0 µM), 86.7% (active). The growth inhibition was 1% (inactive) in assay [3] (setting [7]); 95% (active) in assay [3] (setting [8]); 86.2% (active) in assay [3] (at 50.0 µM); -8% (inactive) in assay [4] (setting [7]); 92% (active) in assay [4] (setting [8]); 61.9% (inactive) in assay [4] (at 50.0 µM). Moreover, the growth inhibition in assay [5] (setting [7]) was 81% (active); in assay [5] (setting [8]), 97% (active); in assay [5] (at 50.0 µM), 96.5% (active); in assay [6] (setting [7]), 13% (inactive); in assay [6] (setting [8]), 94% (active); in assay [6] (at 50.0 µM) it was 91.3% (active).

For `O=[N+]([O-])c1c(Cl)sc(Cl)c1[N+](=O)[O-]`, the growth inhibition was 99% (active) in assay [1] (setting [7]); 99% (active) in assay [1] (setting [8]); 99.7% (active) in assay [1] (at 50.0 µM); 100% (active) in assay [2] (setting [7]); 100% (active) in assay [2] (setting [8]); 99.7% (active) in assay [2] (at 50.0 µM). Besides, the growth inhibition in assay [3] (setting [7]) was 99% (active); in assay [3] (setting [8]), 99% (active); in assay [3] (at 50.0 µM) it was 99.5% (active); in assay [4] (setting [7]), 99% (active); in assay [4] (setting [8]), 99% (active); in assay [4] (at 50.0 µM), 99.8% (active). The growth inhibition in assay [5] (setting [7]) is 100% (active); in assay [5] (setting [8]) it was 100% (active); in assay [5] (at 50.0 µM) it was 99.7% (active); in assay [6] (setting [7]), 99% (active); in assay [6] (setting [8]), 99% (active); in assay [6] (at 50.0 µM), 99.7% (active).

Regarding `O=c1oc2ccccc2c(O)c1C(C/C(CCN1CCCC1)=N\Nc1ccccc1)c1ccccc1` (centres undefined), the growth inhibition in assay [1] (setting [7]) was 3% (inactive); in assay [1] (setting [8]) it was 3% (inactive); in assay [1] (at 50.0 µM), 86.3% (active); in assay [2] (setting [7]), -2% (inactive); in assay [2] (setting [8]), -2% (inactive); in assay [2] (at 50.0 µM), 80.7% (active). The growth inhibition in assay [3] (setting [7]) was 1% (inactive); in assay [3] (setting [8]) it was 1% (inactive); in assay [3] (at 50.0 µM) it was 87.8% (active); in assay [4] (setting [7]), 8% (inactive); in assay [4] (setting [8]) it was 8% (inactive); in assay [4] (at 50.0 µM) it was 81.3% (active). Moreover, the growth inhibition is -13% (inactive) in assay [5] (setting [7]); -13% (inactive) in assay [5] (setting [8]); 81.7% (active) in assay [5] (at 50.0 µM); -6% (inactive) in assay [6] (setting [7]); -6% (inactive) in assay [6] (setting [8]); 83.9% (active) in assay [6] (at 50.0 µM).

In the case of `Cc1cc(N(CCCl)CCCl)ccc1C=Nc1ccc(-c2csc(COc3ccccc3)n2)c(Cl)c1`, the growth inhibition in assay [1] (setting [7]) was 4% (inactive); in assay [1] (setting [8]), 93% (active); in assay [1] (at 50.0 µM), 94% (active); in assay [2] (setting [7]) it was -13% (inactive); in assay [2] (setting [8]), 90% (active); in assay [2] (at 50.0 µM), 95.6% (active). Moreover, the growth inhibition in assay [3] (setting [7]) was 23% (inactive); in assay [3] (setting [8]) it was 95% (active); in assay [3] (at 50.0 µM), 95% (active); in assay [4] (setting [7]), -10% (inactive); in assay [4] (setting [8]), 94% (active); in assay [4] (at 50.0 µM), 89.1% (active). Moreover, the growth inhibition in assay [5] (setting [7]) was 6% (inactive); in assay [5] (setting [8]), 91% (active); in assay [5] (at 50.0 µM) it was 90.3% (active); in assay [6] (setting [7]) it was 52% (inactive); in assay [6] (setting [8]) it was 94% (active); in assay [6] (at 50.0 µM), 94.5% (active).
